High-throughput results from PubChem BioAssay.
TSG101-PTAP inh: blocks PTAP/TSG101 interaction to inhibit HIV-1 budding. Q99816. Fluorescence polarization, FITC-PTAP peptide / Tsg101 binding. Potency, µM (top dose mostly 115 µM), hits mostly inhibitors. 340,000 tested, under 10 active; active means well fitted inhibition curve with a large enough effect in the main read-out, with a control signal flat, not every such curve was filed as active; inconclusive means small, poorly fitted or top-dose-only effect, or effect the other way, or a change in a side signal; inactive means no such curve, though single readings can be large or run the other way
Target sequence (Q99816 whole entry, looked up): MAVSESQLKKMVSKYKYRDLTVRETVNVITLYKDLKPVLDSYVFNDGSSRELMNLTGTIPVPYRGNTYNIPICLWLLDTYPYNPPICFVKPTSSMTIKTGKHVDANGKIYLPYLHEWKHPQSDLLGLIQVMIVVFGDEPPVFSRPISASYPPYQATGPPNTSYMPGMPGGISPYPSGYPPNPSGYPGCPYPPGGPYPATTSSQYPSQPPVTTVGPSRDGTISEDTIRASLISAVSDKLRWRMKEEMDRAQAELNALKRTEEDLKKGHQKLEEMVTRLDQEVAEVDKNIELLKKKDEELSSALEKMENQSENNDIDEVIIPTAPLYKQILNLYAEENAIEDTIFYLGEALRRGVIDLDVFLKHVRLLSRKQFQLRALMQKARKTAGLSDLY
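Fluorescence polarization binding of Tsg101 binding domain (10 uM final) to FITC-labeled PTAP peptide (50 nM final) in HEPES pH 7.5 buffer with NaCl, Tween 20, EDTA, TCEP. Compounds added before peptide; binding 20 min at RT.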
PLK1 PBD inh: blocks phosphopeptide binding to human PLK1 polo-box domain. P53350. Plk1 PBD binding of FITC phosphopeptide, fluorescence polarization. Potency, µM, most hits filed as inhibitors. 360,000 compounds, 2.8% hits; further: series mostly up to about 57 µM; nearly all actives have a fitted effect of over 65% in size
TSHR antag: antagonists of human thyroid stimulating hormone receptor; TSHR-expressing cells, TSH-stimulated cAMP HTRF, 2 h; hits give low values; 330,000 compounds, 0.2% hits; activity change, negative = inhibition, % at 11.5 µM; P16473; AID 504810;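 active means activity change below a set negative limit, meaning inhibition stronger than a set level, cut at about -70% in these data; inconclusive means activity change between two set negative limits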
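TSHR-expressing cells were treated with compounds, then stimulated with TSH at EC80 (4nM final) for 2 hours at 37 deg C. Cellular cAMP was measured by HTRF competition between lysate cAMP and cAMP-d2 for a cryptate-labelled anti-cAMP antibody.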
uPA surface inh: inhibitors of cell surface uPA generation. cell surface uPA generation assay, qHTS. Potency, µM (titrated, usually from 38.3 µM), usual class: inhibitors. 330,000 compounds, 0.31% hits. AID 540303; active means well fitted inhibition curve with a large enough effect; inconclusive means small, poorly fitted or top-dose-only effect; inactive means no such curve, though single readings can be large or run the other way; tested in mouse RAW 264.7 cells; further: nearly all actives have a fitted effect of over 55% in size
VDR inhibitor: blocks the human vitamin D receptor; P11473; VDR-SRC2-3 peptide fluorescence polarization, 2 h; Potency, µM, actives largely listed as inhibitors; 400,000 compounds, 0.93% hits
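VDR–SRC2-3 interaction, FP format. Cmpds 23 nl via pintool, brief spin, 2 h ambient incubation.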
Of the large screens only hits and unclear results are named; the others gave an inactive call. Sampled rows, rich in hits. Any-hit rate of the full collection: about 3.1%. Unless noted, the call rests on the fitted dose curve; in most records, active means well fitted curve in the direction sought with a large enough effect; inconclusive means small, poorly fitted or top-dose-only effect, or another doubt; inactive means no such curve, though single readings can be large; an effect the other way counts as inactive or inconclusive.

CN(C(=O)c1ccc2c(=O)n3c(nc2c1)CCCCC3)c1ccccc1F	none
N#CC1=C(N)Oc2n[nH]c(-c3cccs3)c2C1c1ccoc1 (stereo not drawn)	PLK1 PBD inh 3.8µM
CCCCCCn1cc(CN2CC(N3CCN(CCN(C)C)CC3)CS2(=O)=O)nn1 (stereo not drawn)	none (no result: TSG101-PTAP inh, TSHR antag, uPA surface inh, VDR inhibitor)
CNc1nc(N/N=C/c2ccc([N+](=O)[O-])cc2)nc(Nc2ccccc2)n1	PLK1 PBD inh 27µM, VDR inhibitor inconclusive
O=S(=O)(c1ccccc1)N1CCN(S(=O)(=O)N2CCCCCC2)CC1	none
Cc1ccccc1-c1cc(N2CCN(C)CC2)ncn1	none (no result: TSG101-PTAP inh, PLK1 PBD inh, TSHR antag, uPA surface inh)
O=C(O)c1cccc(Nc2ccc([N+](=O)[O-])c3nonc23)c1	none
CCN(CCn1cccn1)C(=O)c1ccc(OC2CCN(C(=O)CCOC)CC2)cc1	none (no result: TSG101-PTAP inh, TSHR antag, uPA surface inh, VDR inhibitor)
CS(=O)(=O)C1=NSC2=NC(=O)/C(=C\c3ccc(OC(=O)c4ccco4)c(Br)c3)C(=N)N21	PLK1 PBD inh 23.8µM, VDR inhibitor inconclusive
c1ccc(CN(Cc2ccco2)C(c2ccncc2)c2nnnn2C2CCCC2)cc1 (stereo not drawn)	PLK1 PBD inh inconclusive, VDR inhibitor 28.2µM
CCOC(=O)C1=NOC2C3CC(C12)C1C(=O)N(CCc2ccc(OC)c(OC)c2)C(=O)C31 (stereo not drawn)	PLK1 PBD inh 26.7µM
O=C(Nc1cc(Cl)ccc1Cl)c1cc([N+](=O)[O-])cc(Br)c1O	VDR inhibitor 79.4µM (no result: TSG101-PTAP inh, PLK1 PBD inh, TSHR antag, uPA surface inh)
S=C(NNc1ccnc2cc(Cl)ccc12)Nc1ccc(Cl)cc1Cl	PLK1 PBD inh inconclusive, VDR inhibitor 79µM
CC(C)CC(=O)N1CCN(c2ccc([N+](=O)[O-])cc2Cl)CC1	PLK1 PBD inh 27µM
O=C(Nc1ccc([N+](=O)[O-])cc1Cl)c1cc(Cl)cc(Cl)c1O	none (no result: TSG101-PTAP inh, PLK1 PBD inh, TSHR antag, uPA surface inh)
C=CCn1c(C)cc(C(=O)CSc2ccc(NC(C)=O)cc2)c1C	none
O=C(CSc1nc2ccccc2c(=O)n1Cc1ccccc1)Nc1ccc(Br)cc1C(=O)O	PLK1 PBD inh 11µM, VDR inhibitor inconclusive
Cc1ccc(/C=N/n2c(C)nnc2C)s1	PLK1 PBD inh 27µM
O=C(O)c1cc(Cl)c2ccccc2c1O	none
O=C(COc1ccc(Cl)cc1Cl)NCCSc1ccc(Cl)cc1	PLK1 PBD inh 2.99µM
COc1ccc([N+](=O)[O-])cc1NC(=O)CSCc1cc(C)cc(C)c1	PLK1 PBD inh 29.9µM
COc1ccc(C)cc1NC(=O)c1oc2ccc(S(=O)(=O)N3CCC4(CC3)OCCO4)cc2c1C	none (no result: TSG101-PTAP inh, PLK1 PBD inh, TSHR antag, uPA surface inh)
COc1ccc2[nH]c(S(=O)Cc3ncc(C)c(OC)c3C)nc2c1 (stereo not drawn)	none (no result: VDR inhibitor)
Cc1ccc(C)c(S(=O)(=O)N2CCN(C(=O)/C=C/c3ccco3)CC2)c1	PLK1 PBD inh inconclusive, uPA surface inh inconclusive, VDR inhibitor 89.1µM
CC1=CC2=NC(=O)/C(=C\c3ccc(OC(=O)c4ccco4)cc3)C(=N)N2O1	none
Cc1ccc2nc(-c3cccc(S(=O)(=O)N4CCCC4)c3)cn2c1	none
COc1cc(/C=C(\C#N)C(=O)Nc2ccccc2C(=O)O)cc(Cl)c1OC	PLK1 PBD inh 21µM, VDR inhibitor inconclusive
COc1ccccc1N1CCN(S(=O)(=O)c2cc(C(=O)Nc3ccc(Oc4ccccc4)cc3)ccc2F)CC1	none (no result: TSG101-PTAP inh, PLK1 PBD inh, TSHR antag, uPA surface inh)
COc1ccc(OCC(=O)NCC2(N3CCN(C)CC3)CCCCC2)cc1	none (no result: TSG101-PTAP inh, PLK1 PBD inh, TSHR antag, uPA surface inh)
CC(C)(C)C(=O)C(Cl)C(=O)Nc1ccccc1 (stereo not drawn)	PLK1 PBD inh 10.6µM, uPA surface inh inconclusive, VDR inhibitor 20µM
Cc1[nH]c2ccccc2c1[C@H]1[C@@H](CC#N)C1(C)C	PLK1 PBD inh 30µM
Cc1ccc(/C=C2/CNC/C(=C/c3ccc(C)cc3)C2=O)cc1	VDR inhibitor inconclusive (no result: TSHR antag)
COc1ccc(N2CCN(Cc3nnc(-c4cccc(Br)c4)o3)CC2)cc1	none (no result: TSG101-PTAP inh, PLK1 PBD inh, TSHR antag, uPA surface inh)
Cc1ccc(CNC(=O)c2cn(C3CCCCC3)c(=O)c3c2c2ccccc2n3C)o1	PLK1 PBD inh inconclusive, VDR inhibitor 79µM
Cc1ccc(CCNC(=O)c2sc3ncccc3c2-n2cccc2)cc1	none (no result: TSG101-PTAP inh, PLK1 PBD inh, TSHR antag, uPA surface inh)
OC(CCc1cccc(Cl)c1)c1cccs1 (stereo not drawn)	PLK1 PBD inh 21µM, VDR inhibitor inconclusive
COc1ccc2[nH]c(S(=O)Cc3ncc(C)c(OC)c3C)nc2n1 (stereo not drawn)	VDR inhibitor 44.7µM (no result: TSG101-PTAP inh, PLK1 PBD inh, TSHR antag, uPA surface inh)
NS(=O)(=O)c1ccc(NC(=O)c2c(Cl)cccc2Cl)cc1	PLK1 PBD inh 21µM
Cc1cccc(NC(=O)c2cnc3sccn3c2=O)c1	uPA surface inh 10µM
Cc1ccc(C(=O)NCC(=O)NCC(=O)OCC(=O)c2ccc([N+](=O)[O-])cc2)cc1	VDR inhibitor 79µM
COC(=O)[C@H](Cc1ccccc1)NC(=O)O[C@@H]1C(=O)c2cc(Br)ccc2O[C@H]1c1ccc2c(c1)OCO2	none (no result: TSG101-PTAP inh, PLK1 PBD inh, TSHR antag, uPA surface inh)
CCOC(=O)c1c(NC(=O)C(C)Oc2ccc(Cl)c(C)c2)sc2c1CCCC2 (stereo not drawn)	VDR inhibitor 79.4µM (no result: TSG101-PTAP inh, PLK1 PBD inh, TSHR antag, uPA surface inh)
O=C(CSc1nnc(C2CCCCC2)n1Cc1ccccc1)NCc1ccco1	PLK1 PBD inh 26.7µM, VDR inhibitor inconclusive
COc1ccc(C(C(=O)NCC2CCCO2)N(C(=O)CNC(=O)c2cccs2)c2ccccc2C)cc1OC (stereo not drawn)	none
COc1ccc(N=Cc2nc(-c3ccccc3)oc2OC(C)=O)cc1	PLK1 PBD inh inconclusive, VDR inhibitor 28µM
CC1(C)C(=O)NCCN1C(=O)CC1C(=O)NCCN1Cc1cccc(C(F)(F)F)c1 (stereo not drawn)	none
CCOc1ccccc1NC(=O)c1c(NC(=O)CCC(=O)O)sc2c1CCCCC2	PLK1 PBD inh inconclusive, VDR inhibitor inconclusive
